Sampled rows, rich in hits. Any-hit rate of the full collection: about 8.1%.
KB-3-1 tox = qHTS assay for MDR1-selective chemotherapeutics: Primary screen using the parental adenocarcinoma cell KB-3-1; KB-3-1 viability, CellTiter-Glo ATP luminescence, 72 h; Potency, µM (highest dose often 46.1 µM), actives largely listed as cytotoxic; hit rate 1.4% among 400,000; AID 1347075, 2019; note: % is set by controls: 0 for no effect and ±100 for the full control effect; nearly all actives have a fitted effect of over 60% in size
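Here the drug-naive KB-3-1 line serves as comparator for MDR sub-line selectivity; cells received compound titrations, 72 h at 37 °C, then CellTiter-Glo readout.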
MCF10A rereplic = A quantitative high throughput screen for small molecules that induce DNA re-replication in MCF 10a normal breast cells | hit rate 2.9% among 350,000 | MCF 10A DNA re-replication, Hoechst nuclear intensity, 48 h | Potency, µM (series often up to 46.1 µM), without a hit: at the top dose activity, positive = re-replication, usual class: activators | AID 624296, 2012; note: % of control where 0% means no effect; nearly all actives have a fitted effect of over 50% in size
ELG1 repair inh = qHTS screen for small molecules that inhibit ELG1-dependent DNA repair in human embryonic kidney (HEK293T) cells expressing luciferase-tagged ELG1; Potency, µM (series often up to 46.1 µM), for inactives: top-dose activity change, negative = inhibition, most hits filed as inhibitors; hit rate 2.3% among 330,000; HEK293T ELG1-luciferase reporter, luminescence, 16 h; DNA damage induced by 5-fluorouridine; note: % is set by controls: 0 for no effect and ±100 for the full control effect; nearly all actives have a fitted effect of over 55% in size
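5-Fluorouridine DNA damage + compound/DMSO, 2,000 cells/well, 16 h, 37 °C/5% CO2. ONE-Glo, 30 min RT, luminescence. Readout = decrease in reporter signal.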
SW480 rerep = A quantitative high throughput screen for small molecules that induce DNA re-replication in SW480 colon adenocarcinoma cells | SW480 DNA re-replication, Hoechst DNA content imaging, 48 h | Potency, µM (doses to about 46.1 µM), for inactives: at the highest dose re-replication activation, hits mostly activators | hit rate 1.8% among 340,000 | AID 624297, 2012; note: % of control where 0% means no effect; nearly all actives have a fitted effect of over 55% in size
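Image-based DNA-content assay: after two days of treatment, nuclei were labelled with the DNA dye Hoechst and imaged, and hits were compounds raising the count of nuclei showing high fluorescence intensity.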
KB-V1 cytotox = qHTS assay for MDR1-selective chemotherapeutics: Primary screen using the drug-selected MDR subline cells KB-V1; KB-V1 MDR cells viability, CellTiter-Glo, 72 h; Potency, µM (doses to about 46.1 µM), usual class: cytotoxic; hit rate 3.4% among 400,000; AID 1347076, 2019; note: % is set by controls: 0 for no effect and ±100 for the full control effect; nearly all actives have a fitted effect of over 60% in size
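Potencies derive from concentration-effect curves fitted to normalized luminescence (CellTiter-Glo) of KB-V1 cells treated for 72 h at 37 degrees C in phenol-red-free DMEM containing 10% FBS.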
The depositor's hits bear a star; i = inactive; ? = inconclusive; . = no result given; [ ] = remark or other dose. Calls come from the whole dose curve; as a rule, active = well fitted curve in the direction sought with a large enough effect; inconclusive = small, poorly fitted or top-dose-only effect, or another doubt; inactive = no such curve, though single readings can be large; an effect the other way counts as inactive or inconclusive. Potency is the fitted concentration of half-maximal effect.

SMILES | KB-3-1 tox | MCF10A rereplic | ELG1 repair inh | SW480 rerep | KB-V1 cytotox
O=C(CC(NC(=O)c1ccccc1Cl)c1ccccc1)NCCc1ccc(Cl)cc1 (stereo unspecified) | i | 4% | 16% | -3% | 8.2µM*
CCN(CCCn1c(=S)[nH]c2ccc(N3CCOCC3)cc2c1=O)c1ccccc1 | i | 18µM* | ? | ? | ?
O=C(CCN1CCN(c2ccccc2)CC1)NNC(=O)Cc1c(F)cccc1Cl | i | 4% | -8% | -11% | i
CCCCC(=O)N/N=C/c1ccc(Sc2cccc3cccnc23)o1 | i | 18% | ? | -1% | ?
Cc1ncc(CC(=O)n2cc(C(=O)c3cc(F)ccc3O)cn2)s1 | i | ? | -7% | ? | i
CC(C)(C)[C@@H]1COC(=O)[C@H](Cc2ccc(F)cc2)C/C=C\C[C@H](CC(=O)N(CCO)Cc2ccccc2)C(=O)N1 | i | 1% | 21µM* | 12% | i
CN(N)c1nc2ccccc2nc1C(F)(F)F | i | 18% | 2% | -2% | i
CCOC(=O)c1c(NC(=O)CN2CCCc3ccccc32)sc(C(C)=O)c1C | i | -2% | -1% | 4% | 4.1µM*
CCC(=O)NC(=S)Nc1cccc(NC(=O)c2ccccc2)c1 | i | 4% | ? | 12% | i
CC1(C)CC(=O)C2=C(C1)N(N1CCOCC1)C(N)=C(C#N)C2c1cccnc1 (stereo unspecified) | i | -2% | ? | -9% | i
COc1ccc(NS(=O)(=O)c2cc(NC(=O)COc3ccc(OC)cc3)ccc2N2CCOCC2)cc1 | i | -2% | -13% | -4% | 2.3µM*
COc1ccc(S(=O)(=O)N2CCOCC2)cc1NC(=O)Cc1ccc2c(c1)OCCO2 | i | -6% | 4% | -2% | 18µM*
CCc1ccc(CNC(=O)Cn2c(-c3cccs3)cc3cc(F)ccc32)cc1 | i | . | . | . | i
CCCN(C(=O)CCNC(=O)Cn1cnc2ccccc2c1=O)c1cccc(C)c1 | i | -7% | -3% | -5% | ?
Fc1cc2[nH]c(=S)[nH]c2c(Br)c1N1CCSCC1 | 2.1µM* | 9% | ? | 12% | ?
COC(=O)c1ccc(NS(=O)(=O)c2cc(-c3cc(C)no3)ccc2OC)cc1 | 5.8µM* | 25% | -12% | 18µM* | ?
O=C(O)CCn1c(=O)[nH]c(=O)n(CCC(=O)O)c1=O | i | -3% | -6% | -4% | i
Cc1ccc(O)c(C(=O)CC(=O)c2ccc(Cl)cc2)c1 | ? | ? | ? | ? | i
COCCN1C=C(C(=O)OC)C(c2ccc3c(c2)OCO3)C(C(=O)OC)=C1 | i | -21% | 6% | 0% | ?
COc1cc(/C=C/C(=O)c2c(O)ccc3c(C)cc(=O)oc23)ccc1O | ? | 16% | . | 4% | ?
O=C(COc1ccc(F)cc1)Nc1nc2c(s1)CCCC2 | i | 10% | ? | -6% | ?
COc1ccccc1C(=O)Nc1ccccc1N1CCOCC1 | i | -5% | -4% | -7% | i
Cc1ccc2c(C)nc(Nc3nc(CSc4nnnn4-c4ccccc4)cc(=O)[nH]3)nc2c1 | i | ? | 8.2µM* | ? | i
CCC(C)[C@H](NC(=O)c1cc2cc(Cl)ccc2n1C)C(=O)N1CCC(C(=O)O)CC1 (stereo partly specified) | i | 0% | 17% | -1% | i
CC(=O)OC(=C(OC(C)=O)c1ccccc1)c1ccccc1 | i | -1% | . | -1% | i
SMILES | KB-3-1 tox | MCF10A rereplic | ELG1 repair inh | SW480 rerep | KB-V1 cytotox
COCc1cc(CN2CCCC(C(=O)Nc3ccc(-c4ccco4)cc3)C2)ccc1OC (stereo unspecified) | ? | 2% | -16% | 23µM* | i
CCOC(=O)c1c(NC(=O)c2cccs2)sc(CC)c1-c1cccs1 | i | ? | -21% | 12% | 18µM*
COc1ccc(S(=O)(=O)N(C)c2ccc(C(=O)NC3CC3)cc2)cc1 | . | 0% | 3% | 3% | .
CCCc1cc(=O)[nH]c(SCC(=O)c2cc(C)n(CCOC)c2C)n1 | i | 1% | -14% | -1% | i
CC1CCN(C(=O)C2CCN(C(=O)c3cc4sccc4n3Cc3ccc(F)cc3)CC2)CC1 | i | ? | 16µM* | 8% | i
Cc1ccc(C)c2[nH]c(=O)c(CCNC(=O)c3cc4ccccc4o3)cc12 | i | -1% | ? | -2% | i
C[C@@H]1C(c2cccc(Cl)c2)=NN(c2ccccc2)[C@H]1C(=O)N1CCOC1=O | i | ? | -24% | 18µM* | i
COc1ccc(-c2nnc(SCc3nnc(-c4ccc(Cl)cc4)o3)n2-c2ccccc2)cc1 | ? | ? | . | ? | 3.7µM*
CCOC(=O)c1c(CN2CCOCC2)n(-c2ccccc2)c2cc(Br)c(O)cc12 | i | -1% | 23µM* | -22% | i
O=C(COc1nsnc1N1CCOCC1)N/N=C/c1ccccc1O | i | ? | ? | 18µM* | ?
COc1ccc(NC(=O)CN(C)C(=O)c2cc(-c3cccs3)nn2-c2ccccc2)cc1 | i | ? | ? | 11% | ?
O=C1CCC/C=C\C[C@@H](CC(=O)N(CCO)Cc2ccccc2)C(=O)N2CCC[C@H]2CO1 | i | ? | ? | -12% | i
N=c1oc2ccc3ccccc3c2cc1-c1nc(-c2ccccc2)cs1 | i | ? | 6% | -15% | i
CCn1c(Cc2ccccc2)nnc1SCC(=O)N1CCCCC1 | i | 14% | 15% | -4% | i
Fc1ccc(N2CCN(c3ncnc4nc[nH]c34)CC2)cc1 | i | 0% | ? | -12% | i
COc1cc(OC)cc(-c2nnc(NC(=O)CCS(=O)(=O)c3ccc(C)cc3)o2)c1 | i | 4.6µM* | -1% | ? | i
COc1ccc(OC)c(NC(=O)c2[nH]c(C)c(C(C)=O)c2C)c1 | i | 24% | ? | -12% | 16µM*
COc1cc(C2SCC(=O)N2Cc2ccccc2)cc(OC)c1OC (stereo unspecified) | i | -1% | -13% | -21% | i
CC1CCC2(CC1)NC(=O)N(CC(=O)Nc1ccc3c(c1)CCC3)C2=O (stereo unspecified) | ? | 3% | 1% | -3% | i
CCOC(=O)c1cc2occc2n1CC(=O)NCCOC | i | 2% | 3% | 2% | ?
CCOC(=O)c1csc(NC(=O)c2ccc(S(=O)(=O)N(C)C)cc2)n1 | i | -6% | 7.3µM* | 1% | 21µM*
O=C(NCc1cccnc1)/C(=C/c1ccc(Cl)cc1)NC(=O)c1ccccc1 | i | 4% | 15% | -4% | i
